Laboratory results published in PubChem BioAssay AID1159580 (chemical genetic matrix, 2015).
Screen size: about 5,500 compounds; about 2,000 (36%) were called active. Roughly 18% stayed inconclusive and do not appear here. Cut-off read from the data, not from the text of the source: active = normalized growth mostly below about 0.91 (no sharp cut-off); inconclusive = no clear call, values can overlap the other calls; inactive = mostly above about 0.92. The list shows a part of the results.

Assay: chemical genetic growth profiling, strain panel (AID 1159580);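 note: tested at 20 µM; growth read once vehicle control cultures reached saturation at 30 °C; 1 = growth at the plate median or of vehicle wells; lower values mean less growth of the strain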
Conditions: growth OD

Measured: normalized growth

CO[C@H]1[C@H](O)[C@H](O[C@H]2CC[C@]3(C)C4CC[C@]5(C)C(C6=CC(=O)OC6)CC[C@]5(O)C4CC[C@@H]3C2)O[C@@H](C)[C@@H]1O (some centres undefined)
inactive: S. cerevisiae deletion strains, locus YJR043C, strain POL32, stronger effect = lower value 1.02 | S. cerevisiae deletion strains, locus YJR075W, strain HOC1, stronger effect = lower value 1.02 | S. cerevisiae deletion strains, locus YKL009W, strain mrt4, stronger effect = lower value 0.996 | S. cerevisiae deletion strains, locus YKL068W, stronger effect = lower value 1 | S. cerevisiae deletion strains, locus YKL085W, strain MDH1 (second series), stronger effect = lower value 1.01 | S. cerevisiae deletion strains, locus YKL085W, strain MDH1, stronger effect = lower value 1.01 | S. cerevisiae deletion strains, locus YKL160W, strain elf1, stronger effect = lower value 0.989 | S. cerevisiae deletion strains, locus YKL190W, strain CNB1, stronger effect = lower value 1.01 | S. cerevisiae deletion strains, locus YKR001C, strain vps1, stronger effect = lower value 0.992 | S. cerevisiae deletion strains, locus YKR026C, strain gcn3, stronger effect = lower value 0.995 | S. cerevisiae deletion strains, locus YKR091W, strain srl3, stronger effect = lower value 0.995 | S. cerevisiae deletion strains, locus YLL001W, strain dnm1, stronger effect = lower value 0.999 | S. cerevisiae deletion strains, locus YLL026W, stronger effect = lower value 1 | S. cerevisiae deletion strains, locus YLL041C, strain sdh2, stronger effect = lower value 1.01 | S. cerevisiae deletion strains, locus YLR027C, strain aat2, stronger effect = lower value 0.999 | S. cerevisiae deletion strains, locus YLR039C, strain RIC1, stronger effect = lower value 1.02 | S. cerevisiae deletion strains, locus YLR058C, strain SHM2, stronger effect = lower value 1.02 | S. cerevisiae deletion strains, locus YLR102C, strain apc9, stronger effect = lower value 1 | S. cerevisiae deletion strains, locus YLR221C, strain rsa3, stronger effect = lower value 1.01 | S. cerevisiae deletion strains, locus YLR258W, strain gsy2, stronger effect = lower value 1 | S. cerevisiae deletion strains, locus YLR262C, strain YPT6 (second series), stronger effect = lower value 1.01 | S. cerevisiae deletion strains, locus YLR262C, strain YPT6, stronger effect = lower value 1.01 | S. cerevisiae deletion strains, locus YLR268W, strain sec22, stronger effect = lower value 1.02 | S. cerevisiae deletion strains, locus YLR320W, strain mms22, stronger effect = lower value 1.01 | S. cerevisiae deletion strains, locus YLR330W, strain CHS5, stronger effect = lower value 1.02 | S. cerevisiae deletion strains, locus YLR342W, strain FKS1 (second series), stronger effect = lower value 1.06 | S. cerevisiae deletion strains, locus YLR342W, strain FKS1, stronger effect = lower value 1 | S. cerevisiae deletion strains, locus YLR357W, strain rsc2, stronger effect = lower value 0.992 | S. cerevisiae deletion strains, locus YLR370C, strain arc18, stronger effect = lower value 1 | S. cerevisiae deletion strains, locus YLR371W, strain rom2, stronger effect = lower value 1.02 | S. cerevisiae deletion strains, locus YLR384C, strain iki3, stronger effect = lower value 0.991 | S. cerevisiae deletion strains, locus YLR418C, strain cdc73, stronger effect = lower value 1.03 | S. cerevisiae deletion strains, locus YML016C, strain PPZ1, stronger effect = lower value 1.01 | S. cerevisiae deletion strains, locus YML032C, strain rad52, stronger effect = lower value 1 | S. cerevisiae deletion strains, locus YML120C, strain ndi1, stronger effect = lower value 1.03 | S. cerevisiae deletion strains, locus YML124C, strain tub3, stronger effect = lower value 1.01 | S. cerevisiae deletion strains, locus YMR058W, strain fet3, stronger effect = lower value 1.02 | S. cerevisiae deletion strains, locus YMR078C, strain ctf18, stronger effect = lower value 1.01 | S. cerevisiae deletion strains, locus YMR125W, strain sto1, stronger effect = lower value 0.981 | S. cerevisiae deletion strains, locus YMR129W, stronger effect = lower value 1.01 | S. cerevisiae deletion strains, locus YMR205C, strain PFK2, stronger effect = lower value 1 | S. cerevisiae deletion strains, locus YMR223W, strain ubp8, stronger effect = lower value 0.994 | S. cerevisiae deletion strains, locus YMR231W, strain pep5, stronger effect = lower value 1 | S. cerevisiae deletion strains, locus YMR263W, strain SAP30, stronger effect = lower value 1.01 | S. cerevisiae deletion strains, locus YMR307W, strain GAS1, stronger effect = lower value 1.06 | S. cerevisiae deletion strains, locus YNL067W, strain RPL9B, stronger effect = lower value 1.02 | S. cerevisiae deletion strains, locus YNL071W, strain lat1, stronger effect = lower value 0.996 | S. cerevisiae deletion strains, locus YNL128W, strain TEP1, stronger effect = lower value 1.04 | S. cerevisiae deletion strains, locus YNL153C, strain GIM3, stronger effect = lower value 1.02 | S. cerevisiae deletion strains, locus YNL209W, strain ssb2, stronger effect = lower value 0.985 | S. cerevisiae deletion strains, locus YNL233W, strain BNI4, stronger effect = lower value 1.02 | S. cerevisiae deletion strains, locus YNL248C, strain rpa49, stronger effect = lower value 0.991 | S. cerevisiae deletion strains, locus YNL250W, strain rad50, stronger effect = lower value 1 | S. cerevisiae deletion strains, locus YNL271C, strain bni1, stronger effect = lower value 1.01 | S. cerevisiae deletion strains, locus YNL298W, strain CLA4, stronger effect = lower value 0.999 | S. cerevisiae deletion strains, locus YNL307C, strain MCK1, stronger effect = lower value 1.02 | S. cerevisiae deletion strains, locus YNL322C, strain KRE1 (second series), stronger effect = lower value 0.989 | S. cerevisiae deletion strains, locus YNL322C, strain KRE1, stronger effect = lower value 1.01 | S. cerevisiae deletion strains, locus YNR049C, strain mso1, stronger effect = lower value 1 | S. cerevisiae deletion strains, locus YNR052C, strain pop2, stronger effect = lower value 1 | S. cerevisiae deletion strains, locus YOL006C, strain TOP1, stronger effect = lower value 1.06 | S. cerevisiae deletion strains, locus YOL012C, strain htz1 1.19 | S. cerevisiae deletion strains, locus YOL147C, strain pex11, stronger effect = lower value 1.01 | S. cerevisiae deletion strains, locus YOR001W, strain rrp6, stronger effect = lower value 1.02 | S. cerevisiae deletion strains, locus YOR061W, strain CKA2, stronger effect = lower value 1.01 | S. cerevisiae deletion strains, locus YOR069W, strain VPS5, stronger effect = lower value 1.01 | S. cerevisiae deletion strains, locus YOR070C, strain gyp1, stronger effect = lower value 1.01 | S. cerevisiae deletion strains, locus YOR080W, strain dia2, stronger effect = lower value 1 | S. cerevisiae deletion strains, locus YOR083W, strain WHI5, stronger effect = lower value 0.955 | S. cerevisiae deletion strains, locus YOR106W, strain vam3, stronger effect = lower value 0.984 | S. cerevisiae deletion strains, locus YOR136W, strain idh2, stronger effect = lower value 1.01 | S. cerevisiae deletion strains, locus YOR144C, strain elg1, stronger effect = lower value 1.01 | S. cerevisiae deletion strains, locus YOR184W, strain ser1, stronger effect = lower value 1.01 | S. cerevisiae deletion strains, locus YOR265W, strain rbl2, stronger effect = lower value 1.01 | S. cerevisiae deletion strains, locus YOR270C, strain vph1, stronger effect = lower value 0.97 | S. cerevisiae deletion strains, locus YOR290C, strain snf2, stronger effect = lower value 1.01 | S. cerevisiae deletion strains, locus YOR316C, strain cot1, stronger effect = lower value 1 | S. cerevisiae deletion strains, locus YPL051W, strain arl3, stronger effect = lower value 0.994 | S. cerevisiae deletion strains, locus YPL055C, strain LGE1, stronger effect = lower value 1 | S. cerevisiae deletion strains, locus YPL078C, strain atp4, stronger effect = lower value 0.989 | S. cerevisiae deletion strains, locus YPL106C, strain sse1, stronger effect = lower value 0.959 | S. cerevisiae deletion strains, locus YPL240C, strain hsp82, stronger effect = lower value 0.998 | S. cerevisiae deletion strains, locus YPL241C, strain CIN2, stronger effect = lower value 1.01 | S. cerevisiae deletion strains, locus YPR119W, strain clb2, stronger effect = lower value 0.996 | S. cerevisiae deletion strains, locus YPR141C, strain kar3, stronger effect = lower value 1 | S. cerevisiae deletion strains, locus YPR163C, strain tif3, stronger effect = lower value 1.01 | S. cerevisiae deletion strains, locus YPR167C, strain met16, stronger effect = lower value 0.998 | S. cerevisiae deletion strains, strain wtn01, stronger effect = lower value 1 | S. cerevisiae strains, strain wild type, stronger effect = lower value 1.02
